Screening results: PubChem BioAssay, National Center for Advancing Translational Sciences (NCATS)
Hits are enriched below; roughly 18% of the tested compounds scored in any of these assays.
DT40 TDP1 CPT – DT40-hTDP1 cell growth loss with CPT; chicken DT40 Tdp1-/-;hTDP1 cells + 20 nM CPT, ATP luminescence, 48 h; Potency, µM (titrated, usually from 46.2 µM), for inactives: at the top dose activity change, negative = growth inhibition, hits mostly inhibitors; AID 686979; hit rate 12% among 420,000; further: potency means the concentration at half of the fitted maximal effect; nearly all actives have a fitted effect of over 55% in size
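Chicken DT40 Tdp1-/- cells complemented with human TDP1, 400 cells/well, exposed to compounds plus 20 nM camptothecin for at least 48 h at 37 C; viability read as ATP content by CellTiter-Glo luminescence.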
IL1B secr inh – inflammasome signaling inhibition, IL-1 beta readout | THP-1 LPS/ATP IL-1B secretion, AlphaLISA, 16 h; hits give low values | activity change, % at 57.5 µM | hit rate 4.7% among 360,000; in the data active means activity change below about -50%; inconclusive means mostly about -30% to -49%
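THP-1 cells pretreated 1 hr with compounds (up to 57.5 uM final), then stimulated with LPS (250 ng/mL final) plus ATP (1.25 mM final); secreted IL-1B measured by AlphaLISA after 16 hr, decreased signal indicating inhibition.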
LDHA inh – LDHA (human) enzyme inhibition; hit rate 0.15% among 480,000; purified LDHA, NADH/diaphorase-resazurin fluorescence; hits give low values; P00338; activity change, % (values are at about 110 or 230 µM); in the data active means activity change below about -30%; inconclusive means mostly about -25% to -30%;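 further: plate controls were DMSO wells for no effect and wells without enzyme for full effect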
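LDH5 2 nM; NADH 0.06 mM, pyruvate 0.2 mM; 200 mM Tris pH 7.4, EDTA, Tween-20; 5 min RT. Detection: diaphorase 0.133 mg/mL + resazurin 37 µM, fluorescence ex540/em590 at 0 and 20 min; normalized to enzyme-free and DMSO wells.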
DT40 TDP1 no CPT – qHTS for Inhibitors of human tyrosyl-DNA phosphodiesterase 1 (TDP1): qHTS in cells in absence of CPT; DT40 Tdp1-/- hTDP1 cells, no CPT, ATP luminescence, 48 h; hit rate 15% among 420,000; Potency, µM (series often up to 46.2 µM), for the others: top-dose activity change, negative = growth inhibition, actives largely listed as inhibitors; further: potency means the concentration at half of the fitted maximal effect; nearly all actives have a fitted effect of over 55% in size
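Growth of hTDP1-complemented DT40 Tdp1-knockout cells is measured by ATP luminescence after at least 48 hr compound exposure at 37 °C, with DMSO substituting for the 20 nM CPT used in the parallel screen.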
VP16 counter – counter-screen for ROR gamma inhibitors: Gal4-VP16 reporter; AID 2546; Potency, µM (series often up to 53.6 µM), without a hit: at the highest dose activity, negative = inhibition, most hits filed as inhibitors; hit rate 3.5% among 310,000; Drosophila S2 Gal4-VP16 UAS-luciferase, luminescence, 20 h;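 further: Gal4-VP16 expression switched on by copper sulfate through the metallothionein promoter; potency means the concentration at half of the fitted maximal effect; nearly all actives have a fitted effect of over 50% in size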
RORgamma inh – ROR gamma (mouse) transcription inhibition. Potency, µM (doses to about 53.6 µM), inactives show top-dose activity change, negative = inhibition, most hits filed as inhibitors. hit rate 5.4% among 310,000. P51450. Drosophila S2 Gal4-RORgamma UAS-luciferase reporter, 20 h; further: potency means the concentration at half of the fitted maximal effect; nearly all actives have a fitted effect of over 60% in size
Target sequence (P51450 whole entry, looked up, the tested form may be a part): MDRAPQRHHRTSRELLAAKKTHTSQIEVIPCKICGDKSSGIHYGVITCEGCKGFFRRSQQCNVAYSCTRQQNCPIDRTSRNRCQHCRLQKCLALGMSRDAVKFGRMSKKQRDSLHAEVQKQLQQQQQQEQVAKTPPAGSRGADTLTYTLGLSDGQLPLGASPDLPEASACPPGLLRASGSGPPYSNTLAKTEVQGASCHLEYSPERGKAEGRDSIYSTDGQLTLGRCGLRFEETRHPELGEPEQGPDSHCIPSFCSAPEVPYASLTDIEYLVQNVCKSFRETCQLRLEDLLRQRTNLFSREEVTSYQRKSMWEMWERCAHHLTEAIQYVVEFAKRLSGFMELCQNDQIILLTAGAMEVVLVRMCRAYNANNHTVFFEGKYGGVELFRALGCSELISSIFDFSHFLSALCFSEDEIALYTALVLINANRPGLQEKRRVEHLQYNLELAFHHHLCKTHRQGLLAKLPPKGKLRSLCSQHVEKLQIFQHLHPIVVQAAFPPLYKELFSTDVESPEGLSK
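ROR gamma transcriptional activity was tracked as Gal4-UAS luciferase output in stably transfected Drosophila Schneider cells, with compound added 1 hr before 700 uM copper sulfate induction and a 20 hr ambient-temperature incubation.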
Active calls of the source: *. Unless noted, the call rests on the fitted dose curve; in most records, active means well fitted curve in the direction sought with a large enough effect; inconclusive means small, poorly fitted or top-dose-only effect, or another doubt; inactive means no such curve, though single readings can be large; an effect the other way counts as inactive or inconclusive. Unless noted, on the % scale 0 is the no-effect control and ±100 the full control effect.

Results for CC(=O)c1ccc(OCCCC(=O)Nc2cc(S(=O)(=O)N3CCCCC3)ccc2C)cc1 ?
DT40 TDP1 CPT: inconclusive; IL1B secr inh: 5.9; LDHA inh: 0.0; DT40 TDP1 no CPT: 23.1µM*

What do the screens show for `Cc1ccc(CNC(=O)C(=O)c2c[nH]c3ccccc23)cc1`?
LDHA inh: 2.9

What do the screens show for `Cc1[nH]c2ccc(C(=O)OCC(=O)NC3CC3)cc2c1C`?
LDHA inh: -2.1

How did Cc1cc(Br)cn2c(Cc3ccccc3)c(-c3cccc(Cl)c3)nc12 do in these assays?
DT40 TDP1 CPT: 13µM*; IL1B secr inh: 37.0; LDHA inh: 9.3; DT40 TDP1 no CPT: 23.1µM*

What do the screens show for `Cc1c(CCCl)c(Cl)n2c(nc3ccccc32)c1C#N`?
DT40 TDP1 CPT: 0.92µM*; IL1B secr inh: -112.9*; LDHA inh: -10.8; DT40 TDP1 no CPT: 0.651µM*

How did Cc1ccc(Oc2cc(C#N)c(C#N)cc2Oc2ccc(C)c(C)c2)cc1C do in these assays?
LDHA inh: 7.1

Results for C/C(Cc1ccccc1)=N\NC(=O)C(C)C ?
LDHA inh: 0.4

What do the screens show for `CCC(Sc1nc2ccccc2o1)C(=O)Nc1nnc(C)s1` (configuration not stated)?
DT40 TDP1 CPT: inconclusive; IL1B secr inh: 36.2; LDHA inh: -7.1; DT40 TDP1 no CPT: inconclusive; VP16 counter: inconclusive; RORgamma inh: 12.6µM*

What do the screens show for `COc1ccccc1-n1cnnc1SCC(=O)Nc1cc(C(C)(C)C)nn1-c1ccccc1`?
DT40 TDP1 CPT: 10.3µM*; IL1B secr inh: -3.3; LDHA inh: 3.3; DT40 TDP1 no CPT: 13µM*; VP16 counter: inconclusive; RORgamma inh: inconclusive

Results for Cc1ccc(C(=O)N2CCc3ccccc32)o1 ?
DT40 TDP1 CPT: -16.5%; IL1B secr inh: -3.9; LDHA inh: -6.7; DT40 TDP1 no CPT: 3.26µM*; VP16 counter: -18.4%; RORgamma inh: inconclusive

How did COC(=O)c1ccc(NC(=O)c2c(NCc3cccc(F)c3)sc3c2CCCC3)cc1 do in these assays?
DT40 TDP1 CPT: 20.6µM*; LDHA inh: 0.7; DT40 TDP1 no CPT: 16.4µM*

Results for COc1ccc(S(=O)(=O)N(C)c2ccc(C(=O)N3CCN(c4ccccc4)CC3)cc2)cc1OC ?
DT40 TDP1 CPT: 14.6µM*; IL1B secr inh: -25.6; LDHA inh: -5.3; DT40 TDP1 no CPT: 16.4µM*; VP16 counter: -20.2%; RORgamma inh: 33.9%

How did Cc1ccc(NC(=O)CN2CCc3cc4c(cc3C2C)OCCCO4)cc1 (configuration not stated) do in these assays?
DT40 TDP1 CPT: inconclusive; IL1B secr inh: inconclusive; LDHA inh: -2.7; DT40 TDP1 no CPT: inconclusive; VP16 counter: 0.0%; RORgamma inh: 28.5%

Results for CCCCCNC(=O)c1ccc2c(=O)n(CCc3ccccc3)c(=O)[nH]c2c1 ?
DT40 TDP1 CPT: -12.0%; LDHA inh: -2.5; DT40 TDP1 no CPT: -13.5%

What do the screens show for `O=C(CSc1nc2ccccc2c(=O)n1NC(=O)c1ccccc1)c1ccc(Cl)cc1`?
DT40 TDP1 CPT: inconclusive; IL1B secr inh: inconclusive; LDHA inh: -3.8; DT40 TDP1 no CPT: inconclusive; VP16 counter: -0.9%; RORgamma inh: 6.6%

Results for Cc1ccc2c(=O)cc(C(=O)Nc3ccc(S(=O)(=O)N(C)Cc4ccccc4)cc3)oc2c1 ?
DT40 TDP1 CPT: inconclusive; LDHA inh: -4.4; DT40 TDP1 no CPT: inconclusive
